Hits are enriched below; roughly 5.3% of the tested compounds scored in any of these assays.
ALR inh: human ALR oxidase inhibition via reduced H2O2; AID 485317; P55789; hit rate 3.8% among 290,000; purified ALR, DTT oxidation, H2O2 HRP-luminol luminescence; inhibition, % (no concentration beside the values);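 active = mean replicate inhibition above about 79%, with every replicate also reaching it, limit read from the data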
Target sequence (P55789 whole entry, looked up): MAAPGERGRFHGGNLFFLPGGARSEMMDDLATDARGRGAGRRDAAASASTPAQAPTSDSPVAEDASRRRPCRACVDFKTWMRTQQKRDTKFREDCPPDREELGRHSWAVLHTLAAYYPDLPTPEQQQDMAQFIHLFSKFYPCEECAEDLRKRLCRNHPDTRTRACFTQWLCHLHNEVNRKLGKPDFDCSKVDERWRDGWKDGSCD
M18AAP inhibitor: blocks P. falciparum M18 aspartyl aminopeptidase. AID 1822. recombinant PfM18AAP, H-Glu-NHMec fluorogenic cleavage. inhibition, % at 7.35 µM. hit rate 1.2% among 290,000;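 active = inhibition above the campaign mean inhibition over all tested compounds plus 3 SD, cut at about 28% in these data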;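 note: 0% = plate median of test compound wells and 100% = 2 mM ZnCl2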
SUMO Mot1 rescue: inhibitors of SUMOylation pathway: yeast Mot1-301 growth rescue | growth rescue, % at 18.8 µM | hit rate 1% among 320,000 | AID 2716 | S. cerevisiae Mot1-301 growth rescue, ATP luminescence, 38.5C; percent above DMSO median, 100 means doubled;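 active = every valid replicate shows activation above 250% relative to neutral control wells; inactive = the rest, any valid replicate at or below 250%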;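 note: OY570 slx delta 5 strain wells were the positive control but not used for scaling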
HIF activator: HIF pathway transcriptional activation; U2OS HRE-luciferase reporter, luminescence; normalized: DMSO 0%, desferrioxamine 100%; activation, % at 7.5 µM (by protocol); hit rate 0.32% among 300,000; AID 1910;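 active = mean activation of at least 10% of the iron chelator positive control signal, with at least half of replicates also reaching 10%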
Mot1 SUMO dose: inhibits SUMO pathway, affecting Mot1-301 yeast growth; shares compounds with SUMO Mot1 rescue; S. cerevisiae Mot1-301 galactose growth, ATP luminescence, 24 h; -100 = growth of slx-deleted rescue strain; growth activity, percent, % at 42 µM; 2,300 tested, under 10 active;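 active = Signal drops as the depositor expects, and the fitted half-maximal dose is no more than ten times the top valid tested dose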;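 note: more negative values mean stronger growth rescue toward the control strain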
Active calls of the source: *; x = not tested or not shown; + = active, no number.

SMILES	ALR inh	M18AAP inhibitor	SUMO Mot1 rescue	HIF activator	Mot1 SUMO dose
O=C(Nc1ccsc1C(=O)O)c1cccc(C(F)(F)F)c1	7	-3	968*	-16	0
Cc1ccc(NC(=O)CSc2nc(=O)n(CCCN(C)C)c3c2CCC3)c(C)c1	-10	x	236	-6	x
O=C(Nc1ccc([N+](=O)[O-])cn1)C1CC1	-6	3	573*	0	1
NS(=O)(=O)c1ccc(N2C(=O)C(=O)/C(=C(/O)c3ccccc3)C2c2ccc(Cl)cc2)cc1 (stereo not given)	x	5	20	0	x
COc1ccc(C(CNC(=O)c2ccc(Cl)c(NC(=O)c3cccs3)c2)N2CCCC2)cc1 (stereo not given)	-11	x	314	-15	x
CCOC(=O)N1CCN(S(=O)(=O)c2ccc(C)c(C)c2)CC1	-2	4	388*	0	0
O=C(O)CSc1ccnc2cc(Cl)ccc12	-10	1	-1	0	x
Cc1cc(=O)c(C(=O)O)cn1Nc1ccc(Cl)cc1	-4	13	+	-43	0
COc1ccc2[nH]cc(C(=O)C(=O)N3CCCCC3)c2c1	-3	2	695*	0	0
O=C(CCNC(=O)c1ccccc1Cl)N/N=C\c1ccc(O)cc1	x	-8	-5	0	x
O=c1cc(-c2ccccc2)nc(N2CCN(Cc3ccccc3)CC2)[nH]1	8	3	479*	0	0
COc1ccc(N2C(=O)CSC2c2ccc([N+](=O)[O-])cc2)cc1 (stereo not given)	98*	-9	580*	-16	1
COc1ccc(OCC(=O)Nc2ccc(C)cc2)cc1	-14	-5	859*	1	0
Cn1c(-c2ccccc2)cnc1NCc1cccc([N+](=O)[O-])c1	43	13	-1	3	x
CCN(CC)CCCN1C(=O)CSC1c1ccc([N+](=O)[O-])cc1 (stereo not given)	-10	2	-2	0	x
S=c1[nH]nc(-c2ccc(Br)o2)n1Cc1ccccc1	64	5	-15	0	x
O=C(NCC(c1cccs1)N1CCOCC1)c1ccccc1NS(=O)(=O)c1cc([N+](=O)[O-])ccc1Cl (stereo not given)	-24	-10	504*	0	-1
CC(C)CCCN1CCN=C1Nc1ccccc1	1	-5	596*	0	0
CCCCn1c2c(c(=O)n(C)c1=O)C(c1ccc(OC)cc1)N1CCCCCC1=N2 (stereo not given)	-2	-8	+	0	0
COc1ccc(S(=O)(=O)Nc2ccc(NC(C)=O)cc2)cc1OC	-24	0	+	0	0
O=S(=O)(Nn1c(O)c(C=C2N=c3ccccc3=N2)sc1=S)c1ccccc1	x	25	908*	0	1
NC(=O)C1(N2CCCCC2)CCN(C(=S)Nc2ccccc2)CC1	0	3	8	0	x
Cc1ccc(Cc2ccc(C(=O)NNC(N)=S)o2)cc1	36	6	-13	0	x
COC(=O)Nc1ccc2ncn(C)c(=O)c2c1	-50	4	-23	0	x
N#C/C(=C\c1cccs1)c1nc2ccccc2[nH]1	x	1	34	3	x
SMILES	ALR inh	M18AAP inhibitor	SUMO Mot1 rescue	HIF activator	Mot1 SUMO dose
O=C(CCNS(=O)(=O)/C=C/c1ccccc1)NCCc1c[nH]c2ccccc12	9	3	38	0	x
CC(C)OCCCN(C)C1CCN(S(=O)(=O)c2ccc(-c3cc(C(F)(F)F)no3)s2)CC1	3	0	11	-1	x
Cc1cccc(C(=O)Nc2nnc(Cc3ccccc3)s2)c1	-1	6	262	1	x
COc1ccccc1CCNC(=O)/C(=C/c1cccnc1)NC(=O)c1ccccc1	-3	-5	391*	0	0
Cc1ccc(-c2csc(C3=C(O)CN(NC(=O)c4ccco4)C3=N)n2)cc1	-6	2	375*	0	0
COC(=O)c1ccc2[nH]c(C(C)(C)O)c(C)c2c1	5	1	684*	3	0
Cc1cccnc1NC(=S)Nc1ncccc1C	25	1	-19	3	x
O=C(COc1cccc2cccnc12)N1CCc2ccccc21	x	2	561*	1	-1
Cc1ccc2c(C)c(C(=O)N3CCN(c4ncccn4)CC3)oc2c1C	x	-5	x	0	x
O=C(Nc1cccc(Cl)c1)OCc1cncs1	-2	3	+	1	0
NC(=O)C1CCN(c2nc(-c3ccc(Br)cc3)cs2)CC1	x	6	16	1	x
COc1ccccc1CC(=O)N1CCCC1	-2	9	11	0	x
Cc1sc(NC(=O)c2ccc(Br)s2)c(C(N)=O)c1C	11	2	408*	2	-2
CC(C)(C)NC(=S)NCc1cccnc1	2	-4	978*	0	1
CCn1c(SCC(=O)Nc2cc(C)on2)nnc1-c1ccco1	1	0	-7	0	x
COc1ccc(-c2nc3c(c(SCC(=O)N4CCOCC4)n2)Cc2c(CO)cnc(C)c2O3)cc1	x	24	380*	0	0
CCc1cccc(NC(=O)C2CCCN(c3ncnc4c3nc3n4CCCCC3)C2)c1 (stereo not given)	2	1	-11	0	x
COc1ccc(NC(=O)c2cc(C)no2)cc1Cl	x	1	432*	0	0
O=C(Nc1cccnc1)c1ccc(C(=O)Nc2cccnc2)cc1	x	-15	111	1	x
CCc1ccc(N=C2NC(=O)CS2)cc1	-8	1	-6	-1	x
Cc1cc(C)n(CC(O)Cn2c3ccccc3c3ccccc32)n1 (stereo not given)	x	0	-6	0	x
c1ccc(-c2cc3cc4c(cc3cn2)OCO4)cc1	-2	x	528*	x	0
c1ccc(CNc2ncnc3sc4c(c23)CCC4)nc1	2	-12	818*	0	0
CC(=O)c1ccc(NC(=O)CSc2nnc(-c3ccco3)o2)cc1	-17	-1	426*	2	0
Cc1c(C(=O)N2CCOCC2)c(S(=O)(=O)Nc2ccccc2F)c(C)n1C	2	-5	-2	-1	x
Cc1cccc(N(Cc2ccccc2)C(=O)c2ccccc2S(C)(=O)=O)c1	-17	-7	-18	-1	x
CCC(C)[C@H](NC(=O)Nc1ccc(S(N)(=O)=O)cc1)C(=O)OC (stereo not given in full)	x	-9	743*	0	0
CC(=O)Nc1ccc(C(=O)Nc2ccc(S(=O)(=O)N3CCOCC3)cc2)cc1	-10	4	533	-26	x
CCOC(=O)c1c(C)n(C)c2cc(-c3ccc(C)cc3)c(O)cc12	-6	-8	645*	0	0
O=C(CCS(=O)(=O)c1ccc(Br)s1)NCc1ccccc1	2	-3	737*	0	-1

Screens (PubChem BioAssay)
